Measurements published in PubChem BioAssay AID1159580 (chemical genetic matrix, 2015).
Screen size: about 5,500 compounds; about 2,000 (36%) were called active. Another 18% or so got no clear call; they are omitted. No stated cut-off is given here; in the data, active means normalized growth mostly below about 0.91 (no sharp cut-off); inconclusive means no clear call, values can overlap the other calls; inactive means mostly above about 0.92. Some of the results follow.

Assay: chemical genetic growth profiling, strain panel (AID 1159580);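 further: tested at 20 µM; growth read once vehicle control cultures reached saturation at 30 °C; 1 = growth at the plate median or of vehicle wells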
Details: growth OD
[1] = S. cerevisiae deletion strains, locus YAL013W, strain DEP1, stronger effect = lower value
[2] = S. cerevisiae deletion strains, locus YBR229C, strain ROT2, stronger effect = lower value
[3] = S. cerevisiae deletion strains, locus YDL101C, strain DUN1, stronger effect = lower value
[4] = S. cerevisiae deletion strains, locus YDL134C, strain PPH21, stronger effect = lower value
[5] = S. cerevisiae deletion strains, locus YDR150W, strain NUM1, stronger effect = lower value
[6] = S. cerevisiae deletion strains, locus YEL061C, strain CIN8, stronger effect = lower value
[7] = S. cerevisiae deletion strains, locus YGR078C, strain PAC10, stronger effect = lower value
[8] = S. cerevisiae deletion strains, locus YHR030C, strain SLT2, stronger effect = lower value
[9] = S. cerevisiae deletion strains, locus YHR087W, strain rtc3, stronger effect = lower value
[10] = S. cerevisiae deletion strains, locus YJL187C, strain SWE1, stronger effect = lower value
[11] = S. cerevisiae deletion strains, locus YJR043C, strain POL32, stronger effect = lower value
[12] = S. cerevisiae deletion strains, locus YJR075W, strain HOC1, stronger effect = lower value
[13] = S. cerevisiae deletion strains, locus YLR039C, strain RIC1, stronger effect = lower value
[14] = S. cerevisiae deletion strains, locus YLR058C, strain SHM2 (second series), stronger effect = lower value
[15] = S. cerevisiae deletion strains, locus YLR085C, strain ARP6, stronger effect = lower value
[16] = S. cerevisiae deletion strains, locus YLR262C, strain YPT6, stronger effect = lower value
[17] = S. cerevisiae deletion strains, locus YML094W, strain GIM5, stronger effect = lower value
[18] = S. cerevisiae deletion strains, locus YMR219W, strain ESC1, stronger effect = lower value
[19] = S. cerevisiae deletion strains, locus YMR263W, strain SAP30, stronger effect = lower value
[20] = S. cerevisiae deletion strains, locus YNL153C, strain GIM3, stronger effect = lower value
[21] = S. cerevisiae deletion strains, locus YNL298W, strain CLA4 (second series), stronger effect = lower value
[22] = S. cerevisiae deletion strains, locus YNL322C, strain KRE1, stronger effect = lower value
[23] = S. cerevisiae deletion strains, locus YNR030W, strain Alg12, stronger effect = lower value
[24] = S. cerevisiae deletion strains, locus YOL006C, strain TOP1, stronger effect = lower value
[25] = S. cerevisiae deletion strains, locus YPL055C, strain LGE1, stronger effect = lower value
[26] = S. cerevisiae deletion strains, locus YPL241C, strain CIN2, stronger effect = lower value
[27] = S. cerevisiae deletion strains, locus YPR135W, strain CTF4, stronger effect = lower value

Measured: normalized growth

Cc1cc(C)cc(N2C(=O)CC(Sc3ccccc3C(=O)O)C2=O)c1 (stereo unspecified)
active: [4] 0.773 | [8] 0.668 | [10] 0.894 | [11] 0.789 | S. cerevisiae deletion strains, locus YKL190W, strain CNB1, stronger effect = lower value 0.771 | [13] 0.109 | [15] 0.619 | [16] 0.12 | [17] 0.849 | [20] 0.876 | [21] 0.711 | [23] 0.078 | [24] 0.27 | [26] 0.0797 | [27] 0.222
inactive: [1] 0.955 | [2] 0.987 | [3] 0.953 | [5] 0.945 | [6] 0.961 | [7] 1 | [9] 0.987 | [12] 1.01 | [14] 0.995 | [18] 0.996 | [19] 0.928 | [22] 1 | [25] 0.876

CN(C)C(=N)N=C(N)N
inactive: S. cerevisiae deletion strains, locus YAL021C, strain ccr4, stronger effect = lower value 1.01 | S. cerevisiae deletion strains, locus YAL026C, strain drs2, stronger effect = lower value 1.02 | S. cerevisiae deletion strains, locus YAL030W, strain snc1, stronger effect = lower value 0.997 | S. cerevisiae deletion strains, locus YBL061C, strain skt5, stronger effect = lower value 1.03 | S. cerevisiae deletion strains, locus YBR009C, strain hhf1, stronger effect = lower value 0.966 | S. cerevisiae deletion strains, locus YBR023C, strain chs3, stronger effect = lower value 1.02 | S. cerevisiae deletion strains, locus YBR171W, strain sec66, stronger effect = lower value 1.01 | S. cerevisiae deletion strains, locus YBR231C, strain swc5, stronger effect = lower value 0.997 | S. cerevisiae deletion strains, locus YBR279W, strain paf1, stronger effect = lower value 1.03 | S. cerevisiae deletion strains, locus YCL011C, strain gbp2, stronger effect = lower value 1.01 | S. cerevisiae deletion strains, locus YCL016C, strain dcc1, stronger effect = lower value 1.04 | S. cerevisiae deletion strains, locus YCL061C, strain MRC1, stronger effect = lower value 0.995 | S. cerevisiae deletion strains, locus YCL069W, strain vba3, stronger effect = lower value 1 | S. cerevisiae deletion strains, locus YCR088W, strain abp1, stronger effect = lower value 1.01 | S. cerevisiae deletion strains, locus YDL005C, strain med2, stronger effect = lower value 1.02 | S. cerevisiae deletion strains, locus YDL040C, strain nat1, stronger effect = lower value 1 | S. cerevisiae deletion strains, locus YDR001C, strain nth1, stronger effect = lower value 1 | S. cerevisiae deletion strains, locus YDR069C, strain doa4, stronger effect = lower value 0.984 | S. cerevisiae deletion strains, locus YDR137W, strain rgp1, stronger effect = lower value 1.05 | S. cerevisiae deletion strains, locus YDR159W, strain sac3, stronger effect = lower value 0.893 | S. cerevisiae deletion strains, locus YDR195W, strain ref2 1.02 | S. cerevisiae deletion strains, locus YDR297W, strain sur2, stronger effect = lower value 0.998 | S. cerevisiae deletion strains, locus YDR334W, strain swr1, stronger effect = lower value 0.998 | S. cerevisiae deletion strains, locus YDR335W, strain msn5, stronger effect = lower value 1.03 | S. cerevisiae deletion strains, locus YDR392W, strain spt3, stronger effect = lower value 0.858 | S. cerevisiae deletion strains, locus YEL003W, strain gim4, stronger effect = lower value 0.985 | S. cerevisiae deletion strains, locus YEL037C, strain rad23, stronger effect = lower value 1.01 | S. cerevisiae deletion strains, locus YEL061C, strain CIN8 (second series), stronger effect = lower value 1 | S. cerevisiae deletion strains, locus YER015W, strain faa2, stronger effect = lower value 1.01 | S. cerevisiae deletion strains, locus YER016W, strain bim1, stronger effect = lower value 1.02 | S. cerevisiae deletion strains, locus YER111C, strain swi4, stronger effect = lower value 1.03 | S. cerevisiae deletion strains, locus YER155C, strain BEM2 (second series), stronger effect = lower value 0.867 | S. cerevisiae deletion strains, locus YFR010W, strain ubp6, stronger effect = lower value 0.978 | S. cerevisiae deletion strains, locus YGL167C, strain pmr1, stronger effect = lower value 0.999 | S. cerevisiae deletion strains, locus YGL173C, strain kem1, stronger effect = lower value 0.993 | S. cerevisiae deletion strains, locus YGL227W, strain vid30, stronger effect = lower value 0.996 | S. cerevisiae deletion strains, locus YGL240W, strain doc1, stronger effect = lower value 0.996 | S. cerevisiae deletion strains, locus YGL253W, strain hxk2, stronger effect = lower value 1.04 | S. cerevisiae deletion strains, locus YHR013C, strain ard1, stronger effect = lower value 1.01 | S. cerevisiae deletion strains, locus YHR027C, strain rpn1, stronger effect = lower value 0.986 | [8] 1.02 | S. cerevisiae deletion strains, locus YHR079C, strain IRE1, stronger effect = lower value 0.977 | S. cerevisiae deletion strains, locus YHR142W, strain chs7, stronger effect = lower value 1.02 | S. cerevisiae deletion strains, locus YJL092W, strain hpr5, stronger effect = lower value 0.997 | S. cerevisiae deletion strains, locus YJL095W, strain BCK1 (second series), stronger effect = lower value 1.01 | S. cerevisiae deletion strains, locus YJL095W, strain BCK1, stronger effect = lower value 0.987 | S. cerevisiae deletion strains, locus YJL115W, strain asf1, stronger effect = lower value 1.01 | S. cerevisiae deletion strains, locus YJL129C, strain trk1, stronger effect = lower value 1 | S. cerevisiae deletion strains, locus YJL154C, strain vps35, stronger effect = lower value 1 | S. cerevisiae deletion strains, locus YJL164C, strain tpk1, stronger effect = lower value 0.969 | S. cerevisiae deletion strains, locus YJL166W, strain qcr8, stronger effect = lower value 0.982 | S. cerevisiae deletion strains, locus YJR066W, strain TOR1, stronger effect = lower value 0.952 | S. cerevisiae deletion strains, locus YKL160W, strain elf1, stronger effect = lower value 1.04 | S. cerevisiae deletion strains, locus YKR026C, strain gcn3, stronger effect = lower value 1 | S. cerevisiae deletion strains, locus YKR091W, strain srl3, stronger effect = lower value 0.998 | S. cerevisiae deletion strains, locus YLL001W, strain dnm1, stronger effect = lower value 0.98 | S. cerevisiae deletion strains, locus YLL026W, stronger effect = lower value 1 | S. cerevisiae deletion strains, locus YLL041C, strain sdh2, stronger effect = lower value 0.998 | S. cerevisiae deletion strains, locus YLR027C, strain aat2, stronger effect = lower value 0.991 | S. cerevisiae deletion strains, locus YLR113W, strain HOG1, stronger effect = lower value 0.954 | S. cerevisiae deletion strains, locus YLR221C, strain rsa3, stronger effect = lower value 0.963 | S. cerevisiae deletion strains, locus YLR258W, strain gsy2, stronger effect = lower value 1.03 | S. cerevisiae deletion strains, locus YLR262C, strain YPT6 (second series), stronger effect = lower value 0.987 | S. cerevisiae deletion strains, locus YLR320W, strain mms22, stronger effect = lower value 0.93 | S. cerevisiae deletion strains, locus YLR342W, strain FKS1, stronger effect = lower value 0.996 | S. cerevisiae deletion strains, locus YLR357W, strain rsc2, stronger effect = lower value 1 | S. cerevisiae deletion strains, locus YLR370C, strain arc18, stronger effect = lower value 1.01 | S. cerevisiae deletion strains, locus YLR384C, strain iki3, stronger effect = lower value 0.99 | S. cerevisiae deletion strains, locus YML120C, strain ndi1, stronger effect = lower value 0.992 | S. cerevisiae deletion strains, locus YMR058W, strain fet3, stronger effect = lower value 1 | S. cerevisiae deletion strains, locus YMR125W, strain sto1, stronger effect = lower value 1.01 | S. cerevisiae deletion strains, locus YMR129W, stronger effect = lower value 0.992 | S. cerevisiae deletion strains, locus YMR205C, strain PFK2, stronger effect = lower value 0.985 | S. cerevisiae deletion strains, locus YMR231W, strain pep5, stronger effect = lower value 1 | S. cerevisiae deletion strains, locus YNL071W, strain lat1, stronger effect = lower value 0.995 | S. cerevisiae deletion strains, locus YNL183C, strain NPR1, stronger effect = lower value 0.923 | S. cerevisiae deletion strains, locus YNL209W, strain ssb2, stronger effect = lower value 1.02 | S. cerevisiae deletion strains, locus YNL248C, strain rpa49, stronger effect = lower value 1.02 | S. cerevisiae deletion strains, locus YNL322C, strain KRE1 (second series), stronger effect = lower value 1.02 | S. cerevisiae deletion strains, locus YNR049C, strain mso1, stronger effect = lower value 0.992 | S. cerevisiae deletion strains, locus YOR001W, strain rrp6, stronger effect = lower value 0.948 | S. cerevisiae deletion strains, locus YOR070C, strain gyp1, stronger effect = lower value 1.01 | S. cerevisiae deletion strains, locus YOR080W, strain dia2, stronger effect = lower value 1 | S. cerevisiae deletion strains, locus YOR083W, strain WHI5, stronger effect = lower value 0.975 | S. cerevisiae deletion strains, locus YOR106W, strain vam3, stronger effect = lower value 1.02 | S. cerevisiae deletion strains, locus YOR231W, strain MKK1, stronger effect = lower value 0.99 | S. cerevisiae deletion strains, locus YOR265W, strain rbl2, stronger effect = lower value 1.01 | S. cerevisiae deletion strains, locus YOR270C, strain vph1, stronger effect = lower value 0.929 | S. cerevisiae deletion strains, locus YOR290C, strain snf2, stronger effect = lower value 1.05 | S. cerevisiae deletion strains, locus YPL051W, strain arl3, stronger effect = lower value 1.05 | S. cerevisiae deletion strains, locus YPL078C, strain atp4, stronger effect = lower value 1.05 | S. cerevisiae deletion strains, locus YPL106C, strain sse1, stronger effect = lower value 1.09 | S. cerevisiae deletion strains, locus YPL240C, strain hsp82, stronger effect = lower value 1 | S. cerevisiae deletion strains, locus YPL256C, strain CLN2, stronger effect = lower value 0.961

N#Cc1ccc(Oc2ccc(Cl)cc2)nc1
inactive: [1] 1.04 | [2] 0.975 | [3] 0.944 | [4] 0.985 | [5] 1.01 | [6] 0.977 | [7] 1 | S. cerevisiae deletion strains, locus YGR229C, strain SMI1, stronger effect = lower value 0.987 | [8] 0.86 | [9] 0.992 | [11] 0.984 | [12] 0.968 | [13] 1.09 | [14] 0.966 | [15] 1.05 | [16] 1.05 | [17] 1.03 | [18] 0.971 | [19] 1.02 | [20] 0.986 | [21] 0.977 | [22] 0.98 | [23] 1.02 | [24] 0.903 | [25] 1.14 | [26] 0.886 | [27] 1.2

NC(=S)c1ccc(Oc2ccc(Cl)cc2)nc1
active: [1] 0.064 | [2] 0.0587 | [3] 0.0679 | [5] 0.0611 | [6] 0.0551 | [7] 0.0731 | [8] 0.0713 | [9] 0.0597 | [10] 0.0568 | [11] 0.0583 | [12] 0.0782 | [13] 0.0764 | [14] 0.0563 | [15] 0.0896 | [16] 0.0758 | [17] 0.0624 | [18] 0.0569 | [19] 0.0585 | S. cerevisiae deletion strains, locus YMR307W, strain GAS1, stronger effect = lower value 0.112 | [20] 0.0622 | [21] 0.0667 | [22] 0.0647 | [23] 0.0581 | [25] 0.0942 | [26] 0.0912 | [27] 0.194 | S. cerevisiae strains, strain wild type, stronger effect = lower value 0.0499
